Experimental data as given in PubChem BioAssay.
A number with no mark means an inactive call. Active and inactive are the calls of the source. Unless noted, no stated cut-off is given here; in the data, active means inhibition above about 28%; inactive means the rest.

Test system: not listed separately
Test: StAR promoter reporter inhibitors, counter-screen for LRH-1 inverse agonist project, cell-based, luminescence, high throughput (AID 651611)
Conditions: StAR promoter luciferase reporter counterscreen, at 3.6 µM, stronger effect = higher value

Row | SMILES | inhibition
1 | Cc1cc(OC(=O)c2ccco2)c2c3c(c(=O)oc2c1)CCCC3 | 7.67%
2 | CC12CCC(O)CC1CCC1C2CCC2(C)C(C3=CC(=O)OC3)C(O)CC12O (stereo unspecified) | 92.6% (active)
3 | CCOC(=O)[C@]12Cc3cc(Cl)ccc3[C@H]1N(C1CCCCC1)C(=O)c1cc(OC)ccc12 | 87.5% (active)
4 | N#CCCn1cc(C(=O)Nc2ccc([N+](=O)[O-])cc2)c(-c2ccccc2)n1 | 7.58%
5 | CCN(CC)C(=O)COc1cc(C)cc2oc(=O)c3c(c12)CCCC3 | 7.68%
6 | C[C@@H]1O[C@@H](O[C@H]2C[C@@H](O)[C@]3(CO)[C@H]4[C@H](O)C[C@]5(C)[C@@H](C6COC(=O)C6)CC[C@]5(O)[C@@H]4CC[C@]3(O)C2)[C@H](O)[C@H](O)[C@H]1O (stereo partly specified) | 92.4% (active)
7 | CC(=O)O[C@H]1C[C@@H]2OC3C=C(C)CCC3(C)[C@@]1(C)[C@@]21CO1 (stereo partly specified) | 95.6% (active)
8 | Cc1cc(OCC(=O)OC(C)C)c2c3c(c(=O)oc2c1)CCCC3 | 14.7%
9 | COC1/C=C/C=C(\C)Cc2cc(O)c(Cl)c(c2)N(C)C(=O)CC(OC(=O)C(C)C)C2(C)OC2C(C)C2CC1(O)NC(=O)O2 (stereo unspecified) | 64.9% (active)
10 | CCOC(=O)[C@]12Cc3cc(Cl)ccc3[C@H]1N(C1CCCCC1)C(=O)c1ccccc12 | 80.2% (active)
11 | CC1CCN(C(=O)CCl)CC1 | 21.1%
12 | CC(=O)OC1CC(OC2C(O)CC(OC3C(O)CC(OC4CCC5(C)C(CCC6C5CCC5(C)C(C7=CC(=O)OC7)CCC65O)C4)OC3C)OC2C)OC(C)C1OC1OC(CO)C(O)C(O)C1O (stereo unspecified) | 94.6% (active)
13 | O=c1[nH]c2ccccc2n1C1CCN(Cc2ccc(-c3[nH]c4cc5ncnc5cc4nc3-c3ccccc3)cc2)CC1 | 42.3% (active)
14 | COC(=O)C12CCc3c(ccc4cc(OC)ccc34)C1=CC(=O)C2 (stereo unspecified) | 0.25%
15 | CCOC(=O)[C@]12Cc3cc(C)ccc3[C@H]1N(C1CCCCC1)C(=O)c1ccccc12 | 71.1% (active)
16 | c1ccc2c(c1)[IH]c1ccccc1-2 | 42.4% (active)
17 | Cc1ccccc1-n1c(/C=C/c2ccccn2)nc2ccccc2c1=O | 35.8% (active)
18 | O=[N+]([O-])c1cc(F)c(N2CCCCCC2)cc1N1CCNCC1 | 14.3%
19 | CCOC(=O)[C@]12Cc3cc(Cl)ccc3[C@H]1N(CC(=O)OC)C(=O)c1ccccc12 | 72.7% (active)

Row | SMILES | inhibition
20 | CCOc1cc(C=O)ccc1O | -4.06%
21 | CCOC(=O)[C@]12Cc3cc(C)ccc3[C@H]1N(C1CCCCC1)C(=O)c1cc(OC)ccc12 | 63.5% (active)
22 | N#CCCn1cc(C(=O)Nc2ccccc2Cl)c(-c2ccc([N+](=O)[O-])cc2)n1 | 16.9%
23 | C=C1C(=O)O[C@@H]2C[C@@H](C)[C@@H]3C4OC4C(=O)[C@@]3(C)[C@@H](O)[C@H]12 (stereo partly specified) | -30%
24 | COC(=O)C(C)Oc1cc(C)cc2oc(=O)c3c(c12)CCC3 (stereo unspecified) | 47.8% (active)
25 | N#Cc1ccc2nc(-c3ccc(CN4CCC(n5c(=O)[nH]c6ccccc65)CC4)cc3)c(-c3ccccc3)nc2c1 | 43.8% (active)
26 | CC(=O)OC(C)(C)/C=C/C(=O)C(C)(O)C1C(O)CC2(C)C3CC=C4C(CC(O)C(=O)C4(C)C)C3(C)C(=O)CC12C (stereo unspecified) | 66% (active)
27 | CCCCn1c(NC(=O)c2ccc(Br)o2)c(C(=O)OCC)c2nc3ccccc3nc21 | 27.1%
28 | Cc1nn(Cc2ccccc2)c(C)c1C(=O)OCC(=O)Nc1ccccc1SCC#N | -1.13%
29 | Cc1ccc(-n2nc(C)cc2NC(=O)COc2cc(C)cc3oc(=O)c4c(c23)CCC4)cc1 | 19.1%
30 | OC1(c2ccc(F)cc2)CC2CCC(C1)N2Cc1nnnn1C1CCCC1 (stereo unspecified) | -7.67%
31 | CCOC(=O)c1c(C)n(CC(O)CN2CCOCC2)c2cc(Br)c(OC)cc12 (stereo unspecified) | 22%
32 | CC1=C(O)C(=O)C=C2C1=CC=C1C2(C)CCC2(C)C3CC(C)(C(=O)O)CCC3(C)CCC12C (stereo unspecified) | 91.6% (active)
33 | CCN1CCN(c2cc(N3CCCC3)c([N+](=O)[O-])cc2F)CC1 | 1.38%
34 | NC(Cc1ccc(F)cc1)c1csc(Nc2ncccn2)n1 (stereo unspecified) | 40.1% (active)
35 | CC[n+]1c(/C=C/C=C/c2ccc(N(C)C)cc2)sc2ccccc21 | 54% (active)
36 | CC1=CC2OC3CC4OC(=O)C=CC=CC(=O)OCCC(C)C(O)C(=O)OCC2(CC1)C4(C)C31CO1 (stereo unspecified) | 96.6% (active)
37 | CCOC(=O)[C@]12Cc3ccc(C)cc3[C@H]1N(C1CCCCC1)C(=O)c1cc(OC)ccc12 | 77.2% (active)
38 | Cc1cc(S(=O)(=O)NC(C)C)ccc1OCC(=O)N1CCN(Cc2ccc3c(c2)OCO3)CC1 | 16.6%

Molecular target: Nuclear receptor subfamily 5 group A member 2 (Homo sapiens) (UniProt O00482)
Sequence (O00482 whole entry, looked up): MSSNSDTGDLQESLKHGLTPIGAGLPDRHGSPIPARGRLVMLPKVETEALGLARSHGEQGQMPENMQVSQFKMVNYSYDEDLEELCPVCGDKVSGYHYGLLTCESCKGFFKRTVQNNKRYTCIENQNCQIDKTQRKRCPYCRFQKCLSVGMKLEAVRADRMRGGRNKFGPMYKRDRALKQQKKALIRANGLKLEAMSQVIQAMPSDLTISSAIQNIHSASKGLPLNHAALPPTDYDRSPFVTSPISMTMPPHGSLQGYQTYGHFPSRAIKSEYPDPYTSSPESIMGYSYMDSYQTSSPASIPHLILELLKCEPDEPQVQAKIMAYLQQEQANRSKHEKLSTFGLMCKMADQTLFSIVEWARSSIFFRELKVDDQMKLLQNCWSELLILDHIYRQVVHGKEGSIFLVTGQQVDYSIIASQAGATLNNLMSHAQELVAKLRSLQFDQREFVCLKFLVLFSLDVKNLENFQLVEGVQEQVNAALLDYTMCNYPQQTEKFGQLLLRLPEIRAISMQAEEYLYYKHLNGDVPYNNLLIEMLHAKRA
Test: LRH-1 (NR5A2) inverse agonists, retest, confirmation, cell-based, luminescence (AID 651613; in the data active means inhibition above about 42%;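 further: HEK293T cells co-transfected with LRH-1 and StAR promoter luciferase reporter; 0% = vehicle wells and 100% = parental cells lacking receptor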)
Conditions: cell-based LRH-1 luciferase reporter, inverse agonism; at 3.6 µM; stronger effect = higher value

Row | SMILES | inhibition
39 | Cc1cc(OC(=O)c2ccco2)c2c3c(c(=O)oc2c1)CCCC3 | 56% (active)
40 | CC12CCC(O)CC1CCC1C2CCC2(C)C(C3=CC(=O)OC3)C(O)CC12O (stereo unspecified) | 94.1% (active)
41 | CCOC(=O)[C@]12Cc3cc(Cl)ccc3[C@H]1N(C1CCCCC1)C(=O)c1cc(OC)ccc12 | 105% (active)
42 | N#CCCn1cc(C(=O)Nc2ccc([N+](=O)[O-])cc2)c(-c2ccccc2)n1 | 35.3%
43 | CCN(CC)C(=O)COc1cc(C)cc2oc(=O)c3c(c12)CCCC3 | 63.6% (active)
44 | C[C@@H]1O[C@@H](O[C@H]2C[C@@H](O)[C@]3(CO)[C@H]4[C@H](O)C[C@]5(C)[C@@H](C6COC(=O)C6)CC[C@]5(O)[C@@H]4CC[C@]3(O)C2)[C@H](O)[C@H](O)[C@H]1O (stereo partly specified) | 103% (active)
45 | CC(=O)O[C@H]1C[C@@H]2OC3C=C(C)CCC3(C)[C@@]1(C)[C@@]21CO1 (stereo partly specified) | 109% (active)
46 | Cc1cc(OCC(=O)OC(C)C)c2c3c(c(=O)oc2c1)CCCC3 | 57.9% (active)
47 | COC1/C=C/C=C(\C)Cc2cc(O)c(Cl)c(c2)N(C)C(=O)CC(OC(=O)C(C)C)C2(C)OC2C(C)C2CC1(O)NC(=O)O2 (stereo unspecified) | 60.1% (active)
48 | CCOC(=O)[C@]12Cc3cc(Cl)ccc3[C@H]1N(C1CCCCC1)C(=O)c1ccccc12 | 107% (active)
49 | CC1CCN(C(=O)CCl)CC1 | 58.2% (active)
50 | CC(=O)OC1CC(OC2C(O)CC(OC3C(O)CC(OC4CCC5(C)C(CCC6C5CCC5(C)C(C7=CC(=O)OC7)CCC65O)C4)OC3C)OC2C)OC(C)C1OC1OC(CO)C(O)C(O)C1O (stereo unspecified) | 109% (active)
51 | O=c1[nH]c2ccccc2n1C1CCN(Cc2ccc(-c3[nH]c4cc5ncnc5cc4nc3-c3ccccc3)cc2)CC1 | 64.2% (active)
52 | COC(=O)C12CCc3c(ccc4cc(OC)ccc34)C1=CC(=O)C2 (stereo unspecified) | 12.9%
53 | CCOC(=O)[C@]12Cc3cc(C)ccc3[C@H]1N(C1CCCCC1)C(=O)c1ccccc12 | 102% (active)
54 | c1ccc2c(c1)[IH]c1ccccc1-2 | 78.5% (active)
55 | Cc1ccccc1-n1c(/C=C/c2ccccn2)nc2ccccc2c1=O | 49.5% (active)
56 | O=[N+]([O-])c1cc(F)c(N2CCCCCC2)cc1N1CCNCC1 | 54.1% (active)
57 | CCOC(=O)[C@]12Cc3cc(Cl)ccc3[C@H]1N(CC(=O)OC)C(=O)c1ccccc12 | 94.3% (active)

Row | SMILES | inhibition
58 | CCOc1cc(C=O)ccc1O | 41.4% (active)
59 | CCOC(=O)[C@]12Cc3cc(C)ccc3[C@H]1N(C1CCCCC1)C(=O)c1cc(OC)ccc12 | 97.4% (active)
60 | N#CCCn1cc(C(=O)Nc2ccccc2Cl)c(-c2ccc([N+](=O)[O-])cc2)n1 | 57.2% (active)
61 | C=C1C(=O)O[C@@H]2C[C@@H](C)[C@@H]3C4OC4C(=O)[C@@]3(C)[C@@H](O)[C@H]12 (stereo partly specified) | 60.7% (active)
62 | COC(=O)C(C)Oc1cc(C)cc2oc(=O)c3c(c12)CCC3 (stereo unspecified) | 76.3% (active)
63 | N#Cc1ccc2nc(-c3ccc(CN4CCC(n5c(=O)[nH]c6ccccc65)CC4)cc3)c(-c3ccccc3)nc2c1 | 44% (active)
64 | CC(=O)OC(C)(C)/C=C/C(=O)C(C)(O)C1C(O)CC2(C)C3CC=C4C(CC(O)C(=O)C4(C)C)C3(C)C(=O)CC12C (stereo unspecified) | 56.8% (active)
65 | CCCCn1c(NC(=O)c2ccc(Br)o2)c(C(=O)OCC)c2nc3ccccc3nc21 | 27.8%
66 | Cc1nn(Cc2ccccc2)c(C)c1C(=O)OCC(=O)Nc1ccccc1SCC#N | 58.8% (active)
67 | Cc1ccc(-n2nc(C)cc2NC(=O)COc2cc(C)cc3oc(=O)c4c(c23)CCC4)cc1 | 60.3% (active)
68 | OC1(c2ccc(F)cc2)CC2CCC(C1)N2Cc1nnnn1C1CCCC1 (stereo unspecified) | 46.8% (active)
69 | CCOC(=O)c1c(C)n(CC(O)CN2CCOCC2)c2cc(Br)c(OC)cc12 (stereo unspecified) | 57.1% (active)
70 | CC1=C(O)C(=O)C=C2C1=CC=C1C2(C)CCC2(C)C3CC(C)(C(=O)O)CCC3(C)CCC12C (stereo unspecified) | 106% (active)
71 | CCN1CCN(c2cc(N3CCCC3)c([N+](=O)[O-])cc2F)CC1 | 51.2% (active)
72 | NC(Cc1ccc(F)cc1)c1csc(Nc2ncccn2)n1 (stereo unspecified) | 43.3% (active)
73 | CC[n+]1c(/C=C/C=C/c2ccc(N(C)C)cc2)sc2ccccc21 | 104% (active)
74 | CC1=CC2OC3CC4OC(=O)C=CC=CC(=O)OCCC(C)C(O)C(=O)OCC2(CC1)C4(C)C31CO1 (stereo unspecified) | 109% (active)
75 | CCOC(=O)[C@]12Cc3ccc(C)cc3[C@H]1N(C1CCCCC1)C(=O)c1cc(OC)ccc12 | 104% (active)
76 | Cc1cc(S(=O)(=O)NC(C)C)ccc1OCC(=O)N1CCN(Cc2ccc3c(c2)OCO3)CC1 | 52.9% (active)
